{
  "source": "PubChem BioAssay AID1626",
  "about": "(SRMLSC, 2009)",
  "note": "“And” between values parts separate entries of the source, which are not always exact repeats. Identical values can stand only once. Hit rate of the full screen: of about 220,000 compounds, about 2,000 (0.91%) were called active. About 2% were inconclusive and are not listed. Only a sample is shown. Results with a measured potency or affinity are listed apart. Unmarked numbers belong to inactive results. No stated cut-off is given here; in the data, inconclusive means inhibition above about 80% without an active follow-up result; inactive means below that; test concentration not stated here.",
  "data": [
    {"assay": "M. tuberculosis H37Rv growth inhibitors, H37Rv strain (AID 1626);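 further: bacteria incubated seven days before Alamar blue readout; 0% = bacteria only wells and 100% = bacteria with antibiotic wells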", "conditions": "hits give high values, concentration not given here", "values": [
      {"smiles": "O=C(O)c1ccc(-c2noc(-c3cccc(F)c3)n2)cc1", "inhibition": "-9.57%"},
      {"smiles": "COc1ccc2[nH]c(=O)c(CN(CCCN3CCOCC3)C(=O)NCc3ccccc3)cc2c1", "inhibition": "6.13%"},
      {"smiles": "COc1cc(NC(=O)CSc2nnc(Cn3nnc4ccccc43)n2C)cc(OC)c1", "inhibition": "3.53%"},
      {"smiles": "CCCCN(C)CCC(=O)Nc1ccc(OC)cc1OC", "inhibition": "-13.6%"},
      {"smiles": "Cc1ccccc1Nc1cc(C(=O)NCC2CCCO2)c2ccccc2n1", "note": "(stereo unspecified)", "inhibition": "5.9%"},
      {"smiles": "CCOC(=O)N1CCN(C(=S)Nc2cccc(C)c2)CC1", "inhibition": "-4.85%"},
      {"smiles": "COc1ccc(C(=O)Nc2ccc(NC(=O)c3cccs3)cc2)cc1Cl", "inhibition": "-14.7%"},
      {"smiles": "CC(=O)Nc1ccc(C(=O)N/N=C/c2ccc(F)cc2)cc1", "inhibition": "7.2%"},
      {"smiles": "Cc1ccsc1C(C(=O)NC1CCCCC1)N(C(=O)c1csnn1)C1CC1", "note": "(stereo unspecified)", "inhibition": "-8.93%"},
      {"smiles": "COC(=O)CSc1nc(-c2ccccc2)nc2ccccc12", "inhibition": "5.34%"},
      {"smiles": "COC(=O)CSc1cnc2ccccc2n1", "inhibition": "-1.39%"},
      {"smiles": "Cc1ccc(-n2c(C)nn(CCOc3ccccc3)c2=O)cc1", "inhibition": "6.33%"},
      {"smiles": "CN(C)C(/C=C/Nc1cccc([N+](=O)[O-])c1)=C(C#N)C#N", "inhibition": "-7.29%"},
      {"smiles": "CCN(CC)c1nc(Oc2ccc(=O)[nH]n2)nc(N2CCOCC2)n1", "inhibition": "0.81%"},
      {"smiles": "Cc1ccccc1NC(=O)NC(C)(C)CC(C)(C)C", "inhibition": "-4.38%"},
      {"smiles": "COc1cccc(C(C(=O)NC(C)(C)C)N(CC(C)C)C(=O)CCC(=O)Nc2cc(C)on2)c1OC", "note": "(stereo unspecified)", "inhibition": "-4.52%"},
      {"smiles": "O=C(c1ccc(NC2=NC3CS(=O)(=O)CC3S2)cc1)N1CCN(C(=O)c2ccco2)CC1", "note": "(stereo unspecified)", "inhibition": "-2.98%"},
      {"smiles": "OCC1(Cc2cccc(C(F)(F)F)c2)CCN(Cc2cc(F)cc(F)c2)CC1", "inhibition": "1.35%"},
      {"smiles": "Cc1ccc(-n2cc(CN3CCC(CO)(Cc4ccccc4)CC3)cn2)cc1", "inhibition": "0.885%"},
      {"smiles": "O=C(CCN1C(=O)c2ccccc2C1=O)C1=NN[C@@H]2C(=O)N(c3ccc4c(c3)OCO4)C(=O)[C@H]12", "inhibition": "-4.07%"},
      {"smiles": "COc1ccc(CN(CC2CCCO2)C(=O)c2cc3sccc3n2C)c(OC)c1", "note": "(stereo unspecified)", "inhibition": "-12%"},
      {"smiles": "CC1(C)Cc2c(sc3c2c(=O)n(-c2cccc(Cl)c2)c(=O)n3CC(N)=O)CO1", "inhibition": "-12.2%"},
      {"smiles": "CCOC(=O)C1=CN(Cc2ccc(OC)cc2)C=C(C(=O)OCC)C1c1cccs1", "inhibition": "-0.52%"},
      {"smiles": "Cc1cc(Nc2ccc(C)c(Cl)c2)nc(N2CCOCC2)n1", "inhibition": "12.8%"},
      {"smiles": "Cc1cc(C(=O)Nc2ccc3c(c2)OCCO3)c2ccccc2n1", "inhibition": "-3.31%"},
      {"smiles": "O=C(Nc1ccc2c(c1)OCCO2)c1ccccc1F", "inhibition": "6.75%"},
      {"smiles": "O=C(Nc1ccc2oc(-c3ccccc3Cl)nc2c1)c1ncn[nH]1", "inhibition": "6.26%"},
      {"smiles": "Cc1[nH]nc(NNC(=O)c2ccccc2)c1[N+](=O)[O-]", "inhibition": "-6.74%"},
      {"smiles": "O=C1NC(=O)N(c2ccccc2)C(=O)/C1=C\\C=C\\c1ccccc1", "inhibition": "-3.04%"},
      {"smiles": "O=C1NC(=O)N(c2ccccc2)C(=O)/C1=C/C=C/c1ccco1", "inhibition": "-5.19%"},
      {"smiles": "CN1C(=O)OC2(C)CCc3ccccc3C12C", "note": "(stereo unspecified)", "inhibition": "-7.1%"},
      {"smiles": "Cc1ccccc1Nc1nc(N)nc(CCl)n1", "inhibition": "77.4%"},
      {"smiles": "Cc1cc(C)n(-c2nc(C)nc(N)n2)n1", "inhibition": "-4.82%"},
      {"smiles": "CC(=O)c1nnn(-c2nc(N)nc(N(c3ccccc3)c3ccccc3)n2)c1C", "inhibition": "3%"},
      {"smiles": "Cc1cc(NCCO)nc(-n2nc(C)cc2C)n1", "inhibition": "8.23%"},
      {"smiles": "CC(C)Nc1nc(NC(C)C)nc(Nn2cnnc2)n1", "inhibition": "-7.25%"},
      {"smiles": "CNc1nc(C)nc(-n2nc(C)cc2C)n1", "inhibition": "6.41%"},
      {"smiles": "Cc1cc(C)n(-c2nc(Nc3ccccc3)nc(-n3nc(C)cc3C)n2)n1", "inhibition": "-2.93%"},
      {"smiles": "Cc1cc(C)n(-c2nc(N(C)C)nc(N(C)C)n2)n1", "inhibition": "-2.29%"},
      {"smiles": "CCC1CCc2c(sc(NC(=O)C3c4ccccc4Oc4ccccc43)c2C(N)=O)C1", "note": "(stereo unspecified)", "inhibition": "5.29%"},
      {"smiles": "O=C(NC(=S)NCC1CCCO1)c1ccc(Cl)cc1", "note": "(stereo unspecified)", "inhibition": "2.47%"},
      {"smiles": "O=C(NCc1ccccc1)c1onc(CSc2ccccc2)c1C(=O)NCC1CC1", "inhibition": "-10.4%"},
      {"smiles": "CC(C)c1nnc(NC(=O)CSc2nnc(-c3ccco3)o2)s1", "inhibition": "-0.02%"},
      {"smiles": "O=C(Cn1c(=O)n(-c2ccccc2)c(=O)c2sccc21)NCc1ccccc1", "inhibition": "-8%"},
      {"smiles": "CN(C)S(=O)(=O)c1cccc(C(=O)NCC2CCCO2)c1", "note": "(stereo unspecified)", "inhibition": "4.28%"},
      {"smiles": "CC(=O)c1c(C)[nH]c(C(=O)NCc2cccc(Cl)c2)c1C", "inhibition": "-6.84%"},
      {"smiles": "Cc1nnc(Sc2cc(C(=O)NCc3ccco3)c3ccccc3n2)s1", "inhibition": "0.09%"},
      {"smiles": "Cc1cc(C)n(-c2nnc(NCc3ccc(Cl)cc3)nn2)n1", "inhibition": "8.99%"},
      {"smiles": "CCCCNc1nc(-c2ccccc2)nc(-n2ccnc2)n1", "inhibition": "1.24%"},
      {"smiles": "CC(C)Nc1nc(-c2ccccc2)nc(-n2ccnc2)n1", "inhibition": "8.64%"},
      {"smiles": "Cc1cc(C)n(-c2nnc(NC(C)(C)C)nn2)n1", "inhibition": "-8.78%"},
      {"smiles": "Cc1sc2nc(CN3CCCC3)nc(N3CCN(C(=O)c4ccco4)CC3)c2c1C", "inhibition": "-1.07%"},
      {"smiles": "Cc1ccccc1CC1(CO)CCCN(Cc2ccc(C#CC(C)(C)O)cc2)C1", "note": "(stereo unspecified)", "inhibition": "8.42%"},
      {"smiles": "COc1cccc(CN2CCC(C(=O)N3CCN(c4ccccc4F)CC3)CC2)c1", "inhibition": "-8.97%"},
      {"smiles": "CCOC(=O)c1cccc(NC(=O)N[C@@H](C)C(=O)OC)c1", "inhibition": "-9.35%"},
      {"smiles": "CC(=O)c1ccc(-n2cc(-c3ccc(C(C)(C)C)cc3)[n+]3c2SCCC3)cc1", "inhibition": "40.7%"},
      {"smiles": "COc1ccc(-c2cn(-c3ccc(Br)cc3)c3[n+]2CCS3)cc1", "inhibition": "5.88%"},
      {"smiles": "N#Cc1c(/N=C/C=C/c2ccccc2)sc2c1CCCC2", "inhibition": "-4.34%"},
      {"smiles": "Cc1cccc(OCC2=NS(=O)(=O)c3ccccc3N2)c1", "inhibition": "-21.3%"},
      {"smiles": "Cn1nnnc1SCC(=O)Nc1ccccc1-c1ccccc1", "inhibition": "36.5%"},
      {"smiles": "Cc1cc(C)nc(SCC(=O)Nc2nc(-c3ccccc3)c(-c3ccccc3)o2)n1", "inhibition": "5.45%"},
      {"smiles": "CCCCOC(=O)c1ccc(NC(=O)CSc2nncn2C)cc1", "inhibition": "53.2%"},
      {"smiles": "CCOC(=O)c1ccc(NC(=O)CSc2nnnn2CCCO)cc1", "inhibition": "68.7%"},
      {"smiles": "Cn1nnnc1SCC(=O)Nc1ccc(Oc2ccccc2)cc1", "inhibition": "57.4%"},
      {"smiles": "COc1ccc(NC(=O)CSc2nnnn2C)cc1", "inhibition": "-5.32%"},
      {"smiles": "CCOC(=O)c1oc2ccc(S(=O)(=O)Nc3ccc4c(c3)n(C)c(=O)n4C)cc2c1C", "inhibition": "-1.98%"},
      {"smiles": "O=C1CCCC2=C1C(c1ccsc1)CC(=O)N2c1ccccc1F", "note": "(stereo unspecified)", "inhibition": "-5.2%"},
      {"smiles": "CCN(CC)CCCNC(=O)c1ccccc1C", "inhibition": "-9.77%"},
      {"smiles": "O=C(c1ccccc1)N1CCC2(CC1)OCCO2", "inhibition": "-4.39%"},
      {"smiles": "CCN=C1SC(C(=O)Nc2cccc(Cl)c2)CC(=O)N1CC", "note": "(stereo unspecified)", "inhibition": "2.07%"},
      {"smiles": "O=C(c1cc2nc(-c3ccccc3)cc(-c3ccccc3)n2n1)N1CCCC1", "inhibition": "-3%"},
      {"smiles": "CN1CCN(C(=O)c2cc3nc(-c4ccccc4)cc(-c4ccccc4)n3n2)CC1", "inhibition": "4.38%"},
      {"smiles": "CCCCn1c(=O)c(CCC(=O)OCC(=O)NC(=O)NCCC(C)C)nc2ccccc21", "inhibition": "-5.41%"},
      {"smiles": "On1nnc2ccc(C(F)(F)F)cc21", "inhibition": "0.915%"},
      {"smiles": "S=C1NC2=C(CCCC2)C2(CCCCC2)N1", "inhibition": "3.82%"},
      {"smiles": "Cc1cccc(C)c1OCc1nc2ccccc2[nH]1", "inhibition": "-5.31%"},
      {"smiles": "N=c1n(CCN2CCOCC2)c2ccccc2n1CC(=O)c1ccc(Cl)c(Cl)c1", "inhibition": "17.4%"},
      {"smiles": "N=c1n(CCN2CCCCC2)c2ccccc2n1CC(O)c1ccc(Cl)c(Cl)c1", "note": "(stereo unspecified)", "inhibition": "57.5%"},
      {"smiles": "N#C/C(=C\\c1ccc(OC(=O)c2cccs2)cc1)c1nc2ccccc2[nH]1", "inhibition": "28.1%"},
      {"smiles": "N#C/C(=C\\c1ccc(OC(=O)c2ccc(Br)s2)cc1)c1nc2ccccc2[nH]1", "inhibition": "66.1%"},
      {"smiles": "Cc1ccc2nc(/C(C#N)=C\\c3cc(O)ccc3[N+](=O)[O-])[nH]c2c1", "inhibition": "-7.37%"},
      {"smiles": "Cc1ccc2nc(/C(C#N)=C/c3ccc(-c4cccc([N+](=O)[O-])c4)o3)[nH]c2c1", "inhibition": "1.74%"},
      {"smiles": "CN(Cc1nc(Cc2cccc(C(F)(F)F)c2)no1)C1CC(C)(C)NC(C)(C)C1", "inhibition": "4.06%"},
      {"smiles": "COc1ccc(C(=O)NCC(=O)OCC(=O)NCCC2=CCCCC2)cc1", "inhibition": "1.25%"},
      {"smiles": "CCN(CC)S(=O)(=O)c1ccc(-c2nnc(SCC(N)=O)n2CC)cc1", "inhibition": "-3.31%"},
      {"smiles": "CSc1ncc(CO)n1Cc1ccccc1", "inhibition": "-4.14%"},
      {"smiles": "O=C(O)c1ccc(CS(=O)(=O)Cc2ccccc2F)o1", "inhibition": "-18.6%"},
      {"smiles": "COc1ccc(-c2[nH]ncc2CN2CCCN(c3ccccc3)CC2)c(F)c1", "inhibition": "-1.64%"},
      {"smiles": "COc1ccc(-c2[nH]ncc2CN2CCN(c3ccc(F)cc3)CC2)cc1", "inhibition": "-12.3%"},
      {"smiles": "Cn1cnc([N+](=O)[O-])c1Nc1cccc(O)c1", "inhibition": "-3.69%"},
      {"smiles": "CC(=O)CSc1nc2ccc(Nc3nc(N4CCOCC4)nc(N4CCOCC4)n3)cc2s1", "inhibition": "4.02%"},
      {"smiles": "COc1ccc(Nc2nc(NCc3ccco3)nc(N3CCOCC3)n2)cc1", "inhibition": "-1.04%"},
      {"smiles": "O=C(CSc1nc2ccc(Nc3nc(N4CCCC4)nc(N4CCCC4)n3)cc2s1)NCc1ccco1", "inhibition": "68.7%"},
      {"smiles": "Cc1cccc(Nc2nc(NCc3ccco3)nc(N3CCOCC3)n2)c1", "inhibition": "-1.15%"},
      {"smiles": "O=C(Cn1c[n+](CC(=O)c2ccc([N+](=O)[O-])cc2)cn1)c1ccc([N+](=O)[O-])cc1", "inhibition": "-5.51% and -5.64%"},
      {"smiles": "O=C(Cn1cc[n+](Cc2ccccc2)c1)c1ccc([N+](=O)[O-])cc1", "inhibition": "14%"}
    ]}
  ]
}
